Source: the supplement of paper PMC10981050
Values joined by “and” are separate entries in the source; they are usually repeats but may differ in a detail not shown here. Identical values can stand only once. Counter-ions that a name gives are not always drawn.

Legend:
Assay in all cases: cell viability relative to vehicle control; higher = less cytotoxic
Settings in all cases: 10 µM
K562 = test system: K562
Summary of the method: (§1)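 After removal of identity-inconsistent compounds, the Selleck bioactive, kinase and epigenetic probe libraries were screened on CRISPR-edited mutant clones and isogenic wild-type clones of four leukaemia lines. Plates were 384-well, each well holding 2000 cells in 50 µL medium and receiving a single 10 µM acoustically dispensed dose. CellTiter-Glo luminescence was read 48 h later, after the supernatant was taken off. Genedata Screener was used to express viability as percent of the on-plate vehicle control.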

MARIMO = test system: MARIMO
Summary of the method: as §1

MOLM14 = test system: MOLM14
Summary of the method: as §1

OCI-AML2 = test system: OCI-AML2
Summary of the method: as §1

SMILES	cell viability (K562; SRSF2 genotype: SRSF2 P95H/wt)	cell viability (K562; SRSF2 genotype: SRSF2 wt/wt)	cell viability (MARIMO; SRSF2 genotype: SRSF2 P95H/wt)	cell viability (MARIMO; SRSF2 genotype: SRSF2 wt/wt)	cell viability (MOLM14; SRSF2 genotype: SRSF2 P95H/wt)	cell viability (MOLM14; SRSF2 genotype: SRSF2 wt/wt)	cell viability (OCI-AML2; SRSF2 genotype: P95H/wt)	cell viability (OCI-AML2; SRSF2 genotype: wt/wt)
COC(=O)Nc1ccc(-c2nc(N3CCOCC3)c3cnn(C4CCN(C(=O)OC)CC4)c3n2)cc1	43.8% and 55.5%	48.8%	53.5%	52%	40.9%	34.3%	33.9%	32.9%
CC(C)(C)c1nc(-c2cccc(NS(=O)(=O)c3c(F)cccc3F)c2F)c(-c2ccnc(N)n2)s1	90.3% and 101%	84.3%	78.5%	75.8%	73.6%	68.2%	93.2%	83.9%
COc1ccccc1OCC(O)CO (stereo not drawn) [Guaifenesin (Guaiphenesin)]	106% and 104%	107%	103%	108%	107%	109%	105%	118%
CN(CCOc1ccc(CC2SC(=O)NC2=O)cc1)c1ccccn1 (stereo not drawn) [Rosiglitazone maleate]	98.8% and 97.5%	96%	102%	110%	101%	103%	91.5%	107%
CC1(C)C2CCC1(C)C(O)C2 (single isomer, unassigned; (-)) [(-)-Borneol]	103%	106%	100%	109%	101%	104%	109%	106%
Nc1ncnc2c1c(-c1cccc(OCc3ccccc3)c1)cn2C1CC(CN2CCCC2)C1 (stereo not drawn)	85.5% and 90.3%	88.4%	47.1%	40.6%	39.4%	55.1%	35.1%	41.8%
Cc1cnc(Nc2ccc(N3CCN(C)CC3)cc2)nc1Nc1cccc(S(=O)(=O)NC(C)(C)C)c1	0.99% and 2.2%	2.6%	17.1%	16.1%	0.12%	0.18%	0.19%	2.96%
C=C[C@]1(C)C[C@@H](OC(=O)CS[C@@H]2C[C@H]3CC[C@@H](C2)N3C)[C@]2(C)[C@H](C)CC[C@]3(CCC(=O)[C@H]32)[C@@H](C)[C@@H]1O [Retapamulin]	81.2% and 79.9%	84%	85.6%	84.6%	87.6%	84.5%	75.8%	84%
CN(C)/N=N/c1[nH]cnc1C(N)=O [Dacarbazine (DTIC-Dome)]	117% and 112%	110%	108%	107%	97.6%	108%	107%	112%
CNC(=O)c1cc(Oc2ccc(NC(=O)Nc3ccc(Cl)c(C(F)(F)F)c3)c(F)c2)ccn1 [Regorafenib (BAY 73-4506)]	17.6% and 21.9%	14.9%	29.2%	28%	16.6%	13.1%	23.1%	22.8%
CC1=C[C@H](O)CC(C)(C)[C@H]1/C=C/C(C)=C/C=C/C(C)=C/C=C/C=C(C)/C=C/C=C(C)/C=C/C1=C(C)C[C@@H](O)CC1(C)C [lutein]	99.5% and 98.9%	95.8%	88.7%	100%	88.8%	110%	103%	107%
C=CC(=O)Nc1cccc(Nc2nc(Nc3ccc(OCCOC)cc3)ncc2F)c1	66.8% and 79.5%	73.4%	62.1%	60.4%	9.43%	6.93%	28.2%	31.8%
COC(=O)[C@H](O)[C@@H](NC(=O)c1ccccc1)c1ccccc1	108% and 104%	107%	108%	103%	98.1%	106%	104%	110%
Cc1cnc(Nc2ccc(OCCN3CCCC3)cc2)nc1Nc1cccc(S(=O)(=O)NC(C)(C)C)c1	1.46% and 2.3%	2.29%	6.76%	10.9%	0.67%	0.58%	0.71%	1.39%
CN(C)C/C=C/C(=O)Nc1ccc(C(=O)Nc2cccc(Nc3ncc(Cl)c(-c4c[nH]c5ccccc45)n3)c2)cc1	12.4% and 22.2%	16.8%	0.73%	1.23%	0.23%	0.21%	0.37%	0.63%
COc1cc(C)c2c(=O)c(-c3ccccc3)coc2c1 [5-Methyl-7-methoxyisoflavone]	101% and 95.6%	92.2%	85.2%	90.2%	97.1%	92.6%	93.4%	88.4%
O=C(O)C(Cc1ccccc1[N+](=O)[O-])=NNc1nc(-c2ccc(Cl)c(Cl)c2)cs1	95.8% and 93.5%	87.9%	94.2%	114%	91.8%	92.2%	84.8%	94%
COc1ccc(C(=O)CC2(O)C(=O)Nc3c(Cl)ccc(Cl)c32)cc1 (stereo not drawn)	16.2% and 28.8%	27.4%	7.08%	8.57%	6.9%	2.04%	4.82%	10.3%
COCCNCc1ccc(-c2cc3nccc(Oc4ccc(NC(=O)C5(C(=O)Nc6ccc(F)cc6)CC5)cc4F)c3s2)nc1 [Sitravatinib (MGCD516)]	14.2% and 25.4%	10.6%	67.2%	78.5%	5.4%	8.33%	14.1%	27.3%
COc1cc2ncnc(Nc3ccc(F)c(Cl)c3)c2cc1O	92.5% and 95.6%	102%	102%	101%	81.9%	101%	90.2%	94%
O=C1NC(=O)C(c2ccccc2)(c2ccccc2)N1 [Phenytoin (Lepitoin)]	98.1% and 111%	99.6%	107%	103%	100%	103%	105%	91.6%
